Each structure is given as a SMILES string. A number with no mark means an inactive call.

This test concerns E18 rat cortical neuron-glia co-culture. In words: myelination (MBP fiber length per Olig2+ nucleus), % of 1 µM DAPT response (DMSO = 0) (% of DAPT); higher = more myelination, active = 50 or more. Conditions: 5 µM; treatment time: 8 days (DIV5-DIV13). The essentials: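 Myelination, expressed as continuous straight MBP fiber length per Olig2+ nucleus, was normalised to 0.1 % DMSO as 0 and a 1 µM positive control as 100. The cultures were primary E18 rat cortical co-cultures dissociated with papain and plated at 20,000 cells/well on poly-d-lysine/laminin-coated 96-well plates. They received library compounds at 1 or 5 µM in myelination medium between DIV5 and DIV13. Analysis covered four 10X fields per well in duplicate wells after 4 % paraformaldehyde fixation and immunostaining for MBP and Olig2 with DAPI.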
As to `Cc1cccc(Nc2ccncc2S(=O)(=O)NC(=O)NC(C)C)c1` [Torsemide], the myelination was -4.35. As to `O=C1CN(/N=C/c2ccc([N+](=O)[O-])o2)C(=O)N1` [Nitrofurantoin], the myelination was 44.

With `CC(Oc1c(Cl)cccc1Cl)C1=NCCN1` (stereo unspecified) [lofexidine], the myelination is 2.57.

On to `NCCc1ccc(O)c(O)c1` [Dopamine], for which the myelination was 0.308. With `CC(N/C(=N\C#N)Nc1ccncc1)C(C)(C)C` (stereo unspecified) [Pinacidil], the myelination was -19.7.

With `CN(C)c1ccc(O)c2c1C[C@H]1C[C@H]3[C@H](N(C)C)C(O)=C(C(N)=O)C(=O)[C@@]3(O)C(O)=C1C2=O` [Minocycline], the myelination is -5.86. Regarding `CCOC(=O)C1=C(C)NC(C)=C(C(=O)OC)C1c1cccc(Cl)c1Cl` (stereo unspecified) [Felodipine], the myelination was 8.21. In the case of `COc1ccc2cc(CCC(C)=O)ccc2c1` [Nabumetone], the myelination is 6.9. Take `O=[N+]([O-])c1cccc2cn[nH]c12` [7-Nitroindazole]: the myelination was -5.65. Regarding `OCCN1C[C@H](O)[C@@H](O)[C@H](O)[C@H]1CO` [Miglitol], the myelination was -16.8. As for `CCCC(=O)O[C@]1(C(=O)COC(=O)CC)CC[C@H]2[C@@H]3CCC4=CC(=O)CC[C@]4(C)[C@H]3[C@@H](O)C[C@@]21C` [Hydrocortisone buteprate], the myelination is 12.1. `Cc1cccc(Nc2ccccc2C(=O)O)c1C` [Mefenamic Acid]: the myelination is 38.7.

For the compound `Cc1ccccc1C(OCCN(C)C)c1ccccc1` (stereo unspecified) [Orphenadrine], the myelination is -2.71. Take `CCCCC(=O)O[C@H]1CC[C@H]2[C@@H]3CCc4cc(O)ccc4[C@H]3CC[C@]12C` [Estradiol valerate]: the myelination is 11.9. Take `CC1(C)S[C@@H]2[C@H](NC(=O)Cc3ccccc3)C(=O)N2[C@H]1C(=O)O` [Penicillin G]: the myelination is 4.95. On to `CN1CCC(=C2c3ccccc3CC(=O)c3sccc32)CC1` [Ketotifen], for which the myelination is -13.6.

Consider `O=C(CCNNC(=O)c1ccncc1)NCc1ccccc1` [Nialamide], for which the myelination is -19. On to `NC12CC3CC(CC(C3)C1)C2` [Amantadine], for which the myelination was 0.678. Take `Cc1onc(-c2c(Cl)cccc2Cl)c1C(=O)N[C@@H]1C(=O)N2[C@@H]1SC(C)(C)[C@@H]2C(=O)O` [Dicloxacillin]: the myelination is -8.6. Turning to `Cc1cc(NS(=O)(=O)c2ccc(N)cc2)no1` [Sulfamethoxazole], the myelination is -5.03.

Consider `COC(=O)C1=C(C)NC(C)=C(C(=O)OC2CCCN(Cc3ccccc3)C2)C1c1cccc([N+](=O)[O-])c1` (stereo unspecified) [Benidipine], for which the myelination was -63.
